Only some compounds are listed: those with a hit (about 21% of all), similar ones and a draw of the others.
RORgamma inh: inhibitors of mouse ROR gamma transcriptional activity. Drosophila S2 Gal4-RORgamma UAS-luciferase reporter, 20 h. Potency, µM (highest dose often 53.6 µM), most hits filed as inhibitors. 310,000 compounds, 5.4% hits. AID 2551; also: nearly all actives have a fitted effect of over 60% in size
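Stably transfected Drosophila Schneider cells are the test system, with ROR gamma fused to Gal4 and luciferase under UAS control; luminescence is read after 20 hr of 700 uM copper sulfate induction at ambient temperature.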
TDP1 cell noCPT: qHTS for Inhibitors of human tyrosyl-DNA phosphodiesterase 1 (TDP1): qHTS in cells in absence of CPT | AID 686978, 2013 | 420,000 compounds, 15% hits | Potency, µM (titrated, usually from 46.2 µM), hits mostly inhibitors | DT40 Tdp1-/- hTDP1 cells, no CPT, ATP luminescence, 48 h; also: nearly all actives have a fitted effect of over 55% in size
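Compound effects on proliferation are scored in DT40 Tdp1-/-;hTDP1 cells in the absence of CPT. ATP levels (CellTiter-Glo luminescence) are recorded after a ≥48 hr, 37 °C incubation.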
ELG1 repair inh: blocks ELG1-dependent DNA repair in HEK293T cells; HEK293T ELG1-luciferase reporter, luminescence, 16 h; DNA damage induced by 5-fluorouridine; Potency, µM (highest dose often 46.1 µM), most hits filed as inhibitors; 330,000 compounds, 2.3% hits; AID 504467; also: nearly all actives have a fitted effect of over 55% in size
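Quantitative HTS, concentration-response format. 2,000 cells/well co-treated with 5-fluorouridine and compound, 16 hr in 5% CO2 at 37 °C; ONE-Glo luminescence read after 30 min.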
Gal4-VP16 FLuc: Gal4-VP16 reporter inhibition counter-screen; AID 2546; Potency, µM (top dose mostly 53.6 µM), actives largely listed as inhibitors; Drosophila S2 Gal4-VP16 UAS-luciferase, luminescence, 20 h; 310,000 compounds, 3.5% hits;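 also: Gal4-VP16 expression switched on by copper sulfate through the metallothionein promoter; nearly all actives have a fitted effect of over 50% in size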
TDP1 cell CPT: DT40-hTDP1 cell growth loss with CPT. 420,000 compounds, 12% hits. Potency, µM (series often up to 46.2 µM), most hits filed as inhibitors. AID 686979. chicken DT40 Tdp1-/-;hTDP1 cells + 20 nM CPT, ATP luminescence, 48 h; also: nearly all actives have a fitted effect of over 55% in size
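Cell growth measured by CellTiter-Glo luminescence after a minimum 48 h, 37 C compound exposure with 20 nM CPT in Tdp1-knockout DT40 cells stably expressing hTDP1, seeded 400/well; qHTS titration format.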
IL-1B inflam inh: blocks inflammasome-driven IL-1 beta release | THP-1 LPS/ATP IL-1B secretion, AlphaLISA, 16 h; stronger effect = lower value | activity change, % at 57.5 µM | 360,000 compounds, 4.7% hits | AID 743279; in the data active = activity change below about -50%; inconclusive = mostly about -30% to -49%
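THP-1 cells pretreated 1 hr with compounds (up to 57.5 uM final), then stimulated with LPS (250 ng/mL final) plus ATP (1.25 mM final); secreted IL-1B measured by AlphaLISA after 16 hr, decreased signal indicating inhibition.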
ELG1 FLuc counter: luciferase inhibition in cell-free luciferin readout for ELG1 hits; shares compounds with ELG1 repair inh; cell-free firefly luciferase luminescence counter-screen, ViewLux; Potency, µM (series often up to 46.1 µM), hits mostly inhibitors; 350 compounds, 3% hits; AID 624247
ELG1-Luc inh: inhibits ELG1-dependent DNA repair in HEK293T cells, confirmed | shares compounds with ELG1 repair inh | 670 compounds, 68% hits | Potency, µM (top dose mostly 46.1 µM), most hits filed as inhibitors | HEK293T ELG1-luciferase levels, luminescence; cells co-treated with 5-fluorouridine; also: nearly all actives have a fitted effect of over 55% in size
Target sequence (Q96QE3 whole entry, looked up): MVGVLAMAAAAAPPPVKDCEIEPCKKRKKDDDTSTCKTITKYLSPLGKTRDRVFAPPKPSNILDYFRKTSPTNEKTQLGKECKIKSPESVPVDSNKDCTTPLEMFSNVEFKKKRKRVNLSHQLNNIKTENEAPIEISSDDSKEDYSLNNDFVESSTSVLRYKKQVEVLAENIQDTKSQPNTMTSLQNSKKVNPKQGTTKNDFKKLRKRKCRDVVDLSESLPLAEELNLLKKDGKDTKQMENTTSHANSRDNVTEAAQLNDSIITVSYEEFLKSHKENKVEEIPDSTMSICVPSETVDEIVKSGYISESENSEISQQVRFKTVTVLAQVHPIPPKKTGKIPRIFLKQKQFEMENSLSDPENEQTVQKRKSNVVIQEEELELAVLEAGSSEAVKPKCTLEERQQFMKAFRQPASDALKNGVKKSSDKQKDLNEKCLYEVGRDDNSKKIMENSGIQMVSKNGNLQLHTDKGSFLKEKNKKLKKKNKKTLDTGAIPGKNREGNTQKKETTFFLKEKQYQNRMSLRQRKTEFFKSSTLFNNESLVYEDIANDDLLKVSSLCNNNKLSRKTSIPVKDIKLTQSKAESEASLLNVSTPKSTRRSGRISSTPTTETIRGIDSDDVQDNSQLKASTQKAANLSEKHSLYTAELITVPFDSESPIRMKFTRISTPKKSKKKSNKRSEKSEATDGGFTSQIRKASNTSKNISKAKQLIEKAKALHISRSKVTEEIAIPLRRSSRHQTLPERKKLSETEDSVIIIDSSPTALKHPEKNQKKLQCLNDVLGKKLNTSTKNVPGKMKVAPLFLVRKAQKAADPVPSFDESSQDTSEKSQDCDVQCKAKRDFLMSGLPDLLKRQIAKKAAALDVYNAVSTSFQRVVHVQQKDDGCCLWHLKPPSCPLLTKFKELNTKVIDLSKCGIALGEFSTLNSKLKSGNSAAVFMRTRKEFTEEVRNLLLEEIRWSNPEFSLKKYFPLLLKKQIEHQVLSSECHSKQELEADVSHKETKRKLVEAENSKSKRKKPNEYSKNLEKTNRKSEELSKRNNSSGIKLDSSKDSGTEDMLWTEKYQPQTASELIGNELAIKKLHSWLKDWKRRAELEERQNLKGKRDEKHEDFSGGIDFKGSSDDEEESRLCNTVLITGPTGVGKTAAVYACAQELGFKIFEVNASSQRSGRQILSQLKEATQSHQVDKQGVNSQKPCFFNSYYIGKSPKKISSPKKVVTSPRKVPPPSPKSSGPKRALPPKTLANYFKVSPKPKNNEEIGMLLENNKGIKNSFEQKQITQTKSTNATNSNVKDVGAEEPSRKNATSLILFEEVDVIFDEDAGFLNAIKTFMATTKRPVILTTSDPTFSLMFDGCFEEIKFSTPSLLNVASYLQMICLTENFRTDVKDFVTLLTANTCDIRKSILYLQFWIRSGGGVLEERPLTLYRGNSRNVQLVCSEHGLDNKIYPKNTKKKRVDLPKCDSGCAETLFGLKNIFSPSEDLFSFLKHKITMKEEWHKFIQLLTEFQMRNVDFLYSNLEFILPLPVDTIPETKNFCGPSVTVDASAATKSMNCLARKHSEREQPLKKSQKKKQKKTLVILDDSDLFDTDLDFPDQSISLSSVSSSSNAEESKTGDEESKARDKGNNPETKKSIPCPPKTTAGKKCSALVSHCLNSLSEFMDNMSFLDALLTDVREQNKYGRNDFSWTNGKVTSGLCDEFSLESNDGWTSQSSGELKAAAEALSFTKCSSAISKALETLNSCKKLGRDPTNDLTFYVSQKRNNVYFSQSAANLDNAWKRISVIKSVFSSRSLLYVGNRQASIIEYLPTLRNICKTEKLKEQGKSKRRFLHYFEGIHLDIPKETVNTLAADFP
ELG1-Luc MMS: confirmation of human ELG1 repair inhibitors, MMS stimulated. shares compounds with ELG1 repair inh. HEK293T luciferase-tagged ELG1 level, MMS stimulated. Potency, µM (titrated, usually from 46.1 µM), most hits filed as inhibitors. 670 compounds, 53% hits. AID 624249; also: nearly all actives have a fitted effect of over 60% in size
ELG1 5FU viab: confirmation of ELG1 repair inhibitors: viability with 5FU | cell viability with 5-FU, ELG1-dependent repair | Potency, µM (top dose mostly 46.1 µM), usual class: cytotoxic | shares compounds with ELG1 repair inh | 670 tested, under 10 active | AID 624250;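 also: ELG1-luc HEK293T cells cotreated with 5-fluorouridine at 10 µM final; viability measured 16 h after compound addition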
ELG1 MMS cell: confirmation of ELG1 repair inhibitors: viability with MMS; shares compounds with ELG1 repair inh; Cell viability with MMS, ELG1-dependent DNA repair; Potency, µM (doses to about 46.1 µM), usual class: cytotoxic; 670 compounds, 33% hits; AID 624251;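 also: ELG1-luc HEK293T cells co-treated with 10 µM MMS; viability read 16 h after compound addition; nearly all actives have a fitted effect of over 60% in size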
ELG1 unstim viab: affects unstimulated cell viability, ELG1 hit counter-screen; AID 624252; 900 compounds, 8% hits; cell viability counter-screen, unstimulated, luminescence; shares compounds with ELG1 repair inh; Potency, µM (doses to about 45.9 µM), actives largely listed as cytotoxic;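 also: compound exposure lasted 16 hours before reading; nearly all actives have a fitted effect of over 55% in size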
FLuc biochem: counter-screen for ELG1 repair inhibitors: firefly luciferase inhibition; shares compounds with ELG1 repair inh; purified firefly luciferase, luminescence counter-screen; Potency, µM (highest dose often 57.5 µM), most hits filed as inhibitors; 350 compounds, 10% hits; AID 624253
Hits are given with their value; i = inactive; ? = inconclusive; nt = not tested or not shown; ! = not active in a repeat; [ ] = another dose, or the depositor's remark. Unless noted, calls follow the shape of the dose curve; as a rule, active = well fitted curve in the direction sought with a large enough effect; inconclusive = small, poorly fitted or top-dose-only effect, or another doubt; inactive = no such curve, though single readings can be large; an effect the other way counts as inactive or inconclusive.

SMILES | RORgamma inh | TDP1 cell noCPT | ELG1 repair inh | Gal4-VP16 FLuc | TDP1 cell CPT | IL-1B inflam inh | ELG1 FLuc counter | ELG1-Luc inh | ELG1-Luc MMS | ELG1 5FU viab | ELG1 MMS cell | ELG1 unstim viab | FLuc biochem
CC(C)(C)OC(=O)NCCCCCNC(=O)c1nc[nH]c1C(=O)NCCCCCNC(=O)OC(C)(C)C | nt | 10µM | 2.6µM | nt | 12µM | i | nt | 6.3µM | 14µM | ? | 28µM | 16µM | nt
CC(C)(C)OC(=O)NCc1ccc(NC(=O)c2nc[nH]c2C(=O)NCCNC(=O)c2[nH]cnc2C(=O)Nc2ccc(CNC(=O)OC(C)(C)C)cc2)cc1 | nt | 18µM | 1.3µM | nt | 15µM | i | nt | 1.1µM | 3.5µM | i | ? | ? | nt
Cc1oc(-c2ccccc2NC(=O)C2CCCO2)nc1CNC(=O)c1cc(F)c(F)cc1F (configuration not stated) | nt | i | nt | nt | i[9.04 µM] | nt | nt | nt | nt | nt | nt | nt | nt
CCc1ccc(NC(=O)CNC(=O)c2nn(-c3ccc(OC)cc3)c(=O)c3ccccc23)cc1 | i | ? | i | i | ? | i | i | 14µM | i | ? | i | ? | i
CC(/C=C/C(=O)NO)=C\[C@@H](C)C(=O)c1ccc(N(C)C)cc1 | i | nt | nt | i | nt | nt | i | nt | nt | nt | nt | 14.1µM | ?
COc1ccc(C[C@H](N)C(=O)N[C@H]2[C@@H](O)[C@H](n3cnc4c(N(C)C)ncnc43)O[C@@H]2CO)cc1 | nt | 8.2µM! | 2.51µM | nt | i | -90.0 | nt | 3.15µM | 1.58µM | ? | 2.23µM | 2.23µM | nt
COc1ccc(NC(=O)CNC(=O)c2nn(-c3ccc(OC)c(Cl)c3)c(=O)c3ccccc23)c(OC)c1 | i | 16µM | 5.8µM | i | ? | i | i | 3.5µM | i | i | i | ? | i
Nc1ccc(Oc2ccc(N)c([N+](=O)[O-])c2)cc1[N+](=O)[O-] | nt | ? | nt | nt | i | i | nt | nt | nt | nt | nt | nt | nt
O=S(=O)(CC(CN1CCOCC1)N1CCOCC1)c1ccccc1 (configuration not stated) | i | i | i | i | i | i | nt | nt | nt | nt | nt | nt | nt
CC1CCCN(c2ccc(C(=O)NCc3ccc4c(c3)OCO4)cc2[N+](=O)[O-])C1 (configuration not stated) | i | ? | i | i | ? | i | nt | nt | nt | nt | nt | nt | nt
Cc1cn(C2OC(COC(=O)c3ccccc3)C(OC(=O)c3ccccc3)C2OC(=O)c2ccccc2)c(=O)[nH]c1=O (configuration not stated) | i | ? | 4.6µM | i | 23µM | i | nt | 3.1µM | i | ? | ? | i | nt
CN1CCN(c2ccccc2NC(=S)NC(=O)c2cc3ccccc3o2)CC1 | i | i | i | i | ? | i | nt | nt | nt | nt | nt | nt | nt
N#Cc1ccc(-c2nc3c4ccccc4ccn3c2Cc2ccccc2C(F)(F)F)cc1 | nt | ? | nt | nt | ? | i | nt | nt | nt | nt | nt | nt | nt
C(=C\c1ccc2ccccc2n1)/c1cccnc1 | nt | 15.8µM | nt | nt | 22.4µM | nt | i | nt | nt | nt | nt | ? | 0.291µM
C=CCCc1ccc(C#N)c(SCc2c(C(=O)OCC)c3cc(OC(C)=O)c(Br)cc3n2C)n1 | i | 29µM | 2.3µM | i | 21µM | i | i | ? | 2.8µM | i | 4µM | ? | i
CSCC[C@H](NC(=O)[C@H](CC(C)C)NC(=O)CNC(=O)[C@H](Cc1ccc(O)cc1)NC(=O)[C@H](Cc1ccccc1)NC(=O)[C@H](CCCCN)NC(=O)[C@H](CC(N)=O)NC(=O)[C@@H]1CCCN1C(=O)[C@H](CC(=O)O)NC(=O)[C@H](C)NC(=O)[C@@H]1CCC(=O)N1)C(N)=O | i | nt | nt | i | nt | nt | nt | nt | nt | nt | nt | nt | nt

Screens from PubChem.
